HEK293 cAMP cs – parental HEK293 cAMP activation (counter-screen). parental HEK293 CNG cAMP sensor, membrane potential fluorescence. Potency, µM (top dose mostly 57.1 µM), without a hit: at the top dose activation, usual class: activators. 2.5% of 73,000 active; also: potency is read from the fitted curve at half-maximal effect; % of control where 0% means no effect; nearly all actives have a fitted effect of over 55% in size
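Parental HEK 293 cells stably expressing a modified CNG channel (no TSHR) report cAMP rise as membrane depolarization. Membrane potential dye with 100 uM RO 20-1724 was loaded for 60 min at room temperature, then compound added for 30 min; fluorescence read at 590 nm.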
TSHR agonist – agonists of human thyroid stimulating hormone receptor; HEK293-CNG-TSHR cells (CNG channel as cAMP sensor), membrane potential dye, cAMP; Potency, µM (titrated, usually from 57.1 µM), without a hit: at the top dose activation, usual class: activators; 0.48% of 73,000 active; AID 926; active = well fitted activation curve with a large enough effect in the main read-out, with a control signal flat, not every such curve was filed as active; inconclusive = small, poorly fitted or top-dose-only effect, or a change in a side signal; inactive = no such curve, though single readings can be large or run the other way; % of control where 0% means no effect;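 also: the control signal comes from parental cells without the receptor; potency is read from the fitted curve at half-maximal effect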
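cAMP rise detected as CNG-channel membrane depolarization by fluorescent dye (emission 590 nm), 30 min after compound, following 60 min dye loading containing 100 uM RO 20-1724 at room temperature. Cells: TSHR/CNG HEK 293, with parental CNG HEK 293 as control.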
BRCT inh green – inhibitors of human BRCA1 BRCT-phosphoprotein interaction (green fluorophore); BRCA1 BRCT-phosphopeptide binding, green fluorescence polarization; Potency, µM (highest dose often 76.9 µM), inactives show top-dose activity change, negative = inhibition, hits mostly inhibitors; 0.05% of 75,000 active; AID 875;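 also: potency is read from the fitted curve at half-maximal effect; plate controls were peptide without protein for full effect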
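Compounds were incubated for 12 min at room temperature with a complex of 100 nM fluorescein-tagged pBACH1 decapeptide and 250 nM His-tagged BRCT protein. Buffer was phosphate pH 7.3 with EDTA, DTT and Tween 20. Disruption of binding lowers the polarization signal.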
TsaE inh – YjeE (TsaE) inhibition, E. coli; P0AF67; purified YjeE enzyme, qHTS inhibition assay; Potency, µM; 0.05% of 71,000 active
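Purified YjeE (10 uM) with BODIPY Texas Red-labeled ADP probe (2 uM); compounds pin-transferred, 15 min at room temperature. Binding inhibition read as decreased fluorescence polarization; ADP titration as control.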
Pol III holo inh – DNA polymerase III holoenzyme inhibition; AID 603; 0.25% of 71,000 active; reconstituted DNA polymerase III holoenzyme replication, biochemical; Potency, µM (series often up to 57.1 µM), inactives show top-dose activity change, negative = inhibition; also: potency is read from the fitted curve at half-maximal effect; % is scaled to controls: 0 for no effect and ±100 for the full control effect
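Reconstituted *E. coli* holoenzyme (0.35 nM Pol III, 1 nM beta, 154 nM SSB, 2 nM primase) was preincubated with compound for 15 min at RT. Synthesis on 1.4 nM ssM13Gori ran 35 min, then was stopped with PicoGreen/EDTA and read as dsDNA fluorescence.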
BRCT PPI red – inhibitors of human BRCA1 BRCT-phosphoprotein interaction (red fluorophore). P38398. BRCT-phosphopeptide binding, red fluorescence polarization. Potency, µM (top dose mostly 76.9 µM), without a hit: at the top dose activity change, negative = inhibition, usual class: inhibitors. 0.03% of 75,000 active; also: % is scaled to controls: 0 for no effect and ±100 for the full control effect
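Fluorescence polarization: 100 nM His-tagged BRCA1 BRCT with 100 nM TAMRA-labelled phospho-BACH1 decapeptide, phosphate buffer pH 7.3 with 150 mM NaCl, DTT, 0.01% Tween 20; 12 min RT. Binding inhibition seen as FP decrease.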
* = called active by the depositor; i = inactive; ? = inconclusive; / = no result shown; [ ] = dose if it differs, or a comment. Rows were chosen to be rich in hits. Some 3.2% of all compounds tested hit in one or more screens of this group. Unless noted, calls follow the shape of the dose curve; as a rule, active = well fitted curve in the direction sought with a large enough effect; inconclusive = small, poorly fitted or top-dose-only effect, or another doubt; inactive = no such curve, though single readings can be large; an effect the other way counts as inactive or inconclusive.

SMILES	HEK293 cAMP cs	TSHR agonist	BRCT inh green	TsaE inh	Pol III holo inh	BRCT PPI red
O=C(NC1CCCCCC1)c1cc(S(=O)(=O)N2CCOCC2)ccc1N1CCCCC1	25.1µM*	?	0.2%	i	0.8%	-0.7%
Cc1ccccc1OCC(=O)Nc1ccccc1N1CCOCC1	25.1µM*	?	0.4%	i	-4.6%	1.0%
O=C(Nc1cc(C(F)(F)F)ccc1N1CCOCC1)C1Cc2ccccc2CN1C(=O)c1ccco1 (configuration not stated)	1.26µM*	?	4.5%	i	-2.1%	-0.2%
CCc1cc(C(=O)OC)c(N2C(=O)C3C4C=CC(C4)C3C2=O)s1 (configuration not stated)	4.1%	7.94µM*	-0.4%	i	-3.2%	-0.7%
CCOc1cc(C(=O)OCc2ccc(C(=O)OC)o2)cc(Br)c1OC	31.6µM*	?	-3.5%	i	-5.3%	0.0%
CCOC(=O)c1ccccc1NC(=O)CSc1nnc(COc2ccccc2C)n1C	15.8µM*	?	0.0%	i	-5.4%	-1.6%
Cc1cc2c(c(=O)o1)[C@H](O)[C@H]1O[C@@H]1C2=O	-5.3%[11.4 µM]	0.2%[11.4 µM]	0.3%[15.4 µM]	/	/	1.2%[15.4 µM]
O=c1n(Cc2ccccc2Cl)c2sc3c(c2c2ncnn12)CCCC3	28.2%	20µM*	-4.0%	i	-3.6%	-2.0%
CCOC(=O)CCN1C(=O)[C@H]2[C@H]3[C@H](O)[C@H](O)C/C(=N/OC/C=C(\C)CCC=C(C)C)[C@@H]3CC[C@@H]2C1=O	0.6%[11.4 µM]	-7.4%[11.4 µM]	-0.2%[15.4 µM]	/	/	-0.4%[15.4 µM]
CCC(Sc1nc2ccccc2s1)C(=O)Nc1nnc(C)s1 (configuration not stated)	20µM*	?	-2.3%	i	6.1%	-2.2%
O=C(CN1CCN(C2CCCCC2)CC1)Nc1ccccc1-c1ccccc1	15.8µM*	?	-1.4%	i	3.0%	-0.3%
CO[C@@H]1COC(=O)C/C=C\[C@@H](C)[C@@H]2C=C[C@H](O)[C@@H](COC(=O)CCC[C@H]1C)O2	-0.8%[11.4 µM]	-3.3%[11.4 µM]	-0.8%[15.4 µM]	/	/	1.2%[15.4 µM]
COc1ccc(NC(=O)CSc2nnc(Cc3cccn3C)n2CCc2ccccc2)c(OC)c1	?	?	-0.4%	i	3.9%	1.1%
Cn1cccc1C(=O)N1CCC[C@@]2(CCN(c3ccncc3)C2)C1	5.01µM*	?	-1.0%	i	-3.5%	-0.2%
CCOC(=O)C1CCN(S(=O)(=O)c2ccc3[nH]c(=O)oc3c2)CC1	13.9%	11.9%	0.5%	i	0.5%	1.1%
Cc1cccc(-c2nnc3sc(-c4ccccc4C)nn23)c1	31.6µM*	?	3.1%	i	-0.6%	-0.4%
COc1ccc(CCn2c(-c3ccco3)nc3nc4ccccc4nc32)cc1	-6.5%	1.5%	3.8%	i	0.2%	-0.3%
COCC(=O)N(Cc1cc2cc(OC)ccc2[nH]c1=O)c1ccccc1	0.2%	-65.9%	2.3%	i	-6.6%	-0.3%
COc1ncc2nc(-c3ccc(Cl)cc3)c(=O)n(Cc3cccs3)c2n1	8.6%	6.4%	-2.1%	i	-7.3%	0.0%
Cn1c(C(=O)N(Cc2ccccc2)Cc2ccccn2)cc2sccc21	15.8µM*	?	2.9%	i	0.1%	1.7%
O=C(Nc1ccccc1N1CCN(c2ccc(F)cc2)CC1)C1CCCCC1	3.16µM*	?	-0.7%	i	-1.8%	1.9%
O=C(CSc1nc2ccccc2c(=O)n1Cc1ccco1)c1ccc(F)cc1	25.1µM*	?	2.6%	i	-9.1%	-0.7%
CCOC(=O)c1ccccc1NC(=O)CSc1ncc(C(=O)OCC)c(N)n1	20µM*	?	1.6%	i	-4.6%	0.8%
CN(C)c1ccc(-c2ccc3ncnc(NC4CC4)c3c2)cc1	-10.9%	1.4%	-0.5%	i	-6.7%	-2.6%
COc1ccc(-c2noc(CSc3nc4ccccc4c(=O)n3-c3ccccc3)n2)cc1OC	18.5%	25.6%	-0.7%	i	-9.1%	-1.9%
SMILES	HEK293 cAMP cs	TSHR agonist	BRCT inh green	TsaE inh	Pol III holo inh	BRCT PPI red
CN1Cc2cc(C(=O)c3cc(Cl)cc(CSc4ncccn4)c3O)cnc2NC1=O	13.4%	15.8µM*	3.6%	i	-6.4%	1.2%
CCCCCCC(=O)Cc1cc(OC)c(OC)cc1/C=C(/C(C)=O)C(=O)OC	7.7%[11.4 µM]	1.9%[11.4 µM]	-1.0%[15.4 µM]	/	/	1.0%[15.4 µM]
CN(C)c1ncc2nc(-c3ccc(Cl)cc3)c(=O)n(Cc3ccc(F)cc3)c2n1	6.3%[0.457 µM]	-7.1%	-1.2%	i	-3.5%	-0.8%
N[C@@H]1C(O)OC(CO)C(O)C1O (some centres not stated)	/	/	-1.1%[3.08 µM]	/	/	0.8%
CCc1nc(N2CCCC(C)C2)c2oc3ccccc3c2n1 (configuration not stated)	15.8µM*	?	-3.8%	i	-8.9%	0.2%
NC(=O)CSc1nc2sc3c(c2c2ncnn12)CCCC3	1.5%	21.7%	11.4%	i	-15.4%	-1.4%
COc1ccc(C(=O)N(Cc2nc(-c3ccc(C)cc3)no2)C(C)C)cc1OC	4.2%[11.4 µM]	27.9%	2.4%	i	-3.3%	-1.6%
CN[C@@H]1[C@H](O)[C@H](NC)[C@@H]2O[C@]3(O)C(=O)C[C@@H](C)O[C@H]3O[C@@H]2[C@H]1O	3.0%	0.7%	/	i	-3.5%	/
O=C(CCC1N=C2c3ccccc3N=C(SCc3ccc(Cl)cc3)N2C1=O)NCc1ccco1 (configuration not stated)	20µM*	?	2.3%	i	0.6%	2.2%
C=CCn1c(SCC(=O)NCc2ccc3c(c2)OCO3)nnc1C1CCCCC1	25.1µM*	?	0.8%	i	2.3%	-1.4%
O=C(OCCN(C1=NS(=O)(=O)c2ccccc21)c1ccc(Cl)cc1)c1ccco1	15.8µM*	?	-3.2%	i	-11.6%	0.9%
CN1c2cc3c(cc2N=C(c2ccc(C(=O)O)cc2)c2ccccc21)C(C)(C)CCC3(C)C	?	?	-2.3%	/	/	-0.1%
CC(C)=NO[C@@H](C)CN1CCCc2nc(C)c(C)cc21	4.2%[11.4 µM]	-4.1%[11.4 µM]	-4.4%[15.4 µM]	/	/	-2.0%[15.4 µM]
O=C1c2ccccc2C(Cc2ccncc2)(Cc2ccncc2)c2ccccc21	3.16µM*	?	-4.8%	i	-3.5%	-1.1%
COc1cccc2c1C(=O)c1c(O)c3c(c(O)c1C2=O)C[C@@](O)(C(=O)CO)C[C@@H]3O[C@H]1C[C@H](N)[C@H](O)[C@H](C)O1	0.1%	0.1%	9.7%	/	/	10µM*
COc1ccccc1CCn1c(=O)c(-c2cccs2)nc2cncnc21	?	?	1.3%	i	-2.3%	-1.4%
